Test results as given in PubChem BioAssay (NCI).
The panel holds about 83,000 compounds, 20% with a hit somewhere; the sample as a whole holds those more often.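 Growth was measured after 48 h exposure to one concentration of compound in 96-well plates. Values under 10 count as active.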 Values without a mark were called inactive. Calls of active or inactive are those of the source.

Columns and labels:
Test in all cases: NCI-60 one-dose screen, 48 h (100 = growth as untreated, 0 = no growth, -100 = all killed)
Settings in all cases: 10 µM unless noted
SK-MEL-2 melanoma = test system: SK-MEL-2 melanoma
EKVX NSCLC = test system: EKVX NSCLC
SN12C renal = test system: SN12C renal
TK-10 renal = test system: TK-10 renal
ACHN renal = test system: ACHN renal
CAKI-1 renal = test system: CAKI-1 renal
A498 renal = test system: A498 renal
CCRF-CEM leukemia = test system: CCRF-CEM leukemia
MOLT-4 leukemia = test system: MOLT-4 leukemia
SR leukemia = test system: SR leukemia
RPMI-8226 leukemia = test system: RPMI-8226 leukemia
OVCAR-8 ovarian = test system: OVCAR-8 ovarian
OVCAR-5 ovarian = test system: OVCAR-5 ovarian
OVCAR-4 ovarian = test system: OVCAR-4 ovarian
SK-OV-3 ovarian = test system: SK-OV-3 ovarian
IGROV1 ovarian = test system: IGROV1 ovarian
OVCAR-3 ovarian = test system: OVCAR-3 ovarian
HS 578T breast = test system: HS 578T breast
NCI/ADR-RES ovarian = test system: NCI/ADR-RES ovarian

Row | SMILES | growth (SK-MEL-2 melanoma) | growth (EKVX NSCLC) | growth (SN12C renal) | growth (TK-10 renal) | growth (ACHN renal) | growth (CAKI-1 renal) | growth (A498 renal) | growth (CCRF-CEM leukemia) | growth (MOLT-4 leukemia) | growth (SR leukemia) | growth (RPMI-8226 leukemia) | growth (OVCAR-8 ovarian) | growth (OVCAR-5 ovarian) | growth (OVCAR-4 ovarian) | growth (SK-OV-3 ovarian) | growth (IGROV1 ovarian) | growth (OVCAR-3 ovarian) | growth (HS 578T breast) | growth (NCI/ADR-RES ovarian)
1 | CN1CCN(CCOc2ccc(-c3cnc4c(-c5ccc(F)cc5)cnn4c3)cc2)CC1 | 81.8% | 76.3% | 61.6% | 75.1% | 46.6% | 45.5% | 74.9% | 17.6% | 8.99% (active) | 1.31% (active) | 27% | 58.1% | 83.4% | 49% | 93.1% | 48.2% | 28.4% | 56.7% | 76.5%
2 | O=S(=O)(Oc1ccc(Br)cc1)c1ccc(Cl)cc1 | 116% | 95.7% | 105% | 84.1% | 117% | 105% | 86.6% | 97% | 85.1% | 98.3% | 99.7% | 106% | 92.5% | 98.9% | 108% | 98.8% | 98.3% | 104% | 96.2%
3 | CCCCCCCC/C=C\CCCCCCCCOc1ccc(CC(=O)NCC[N+]2(C)CCOCC2)cc1 | 112% | 91.2% | 64.1% | 44.7% | 82.9% | 53.5% | 91.8% | 53% | 79.9% | 71.7% | 66.6% | 73% | 29.5% | 97.3% | 98.8% | 5.35% (active) | 98.1% | 72.5% | 104%
4 | COc1ccc(NC(=O)Nc2ccc(OCCCCCC(=O)NO)cc2)cc1 | 79.9% | 121% | 97% | 89.3% | 107% | 93.5% | 85.2% | 85.6% | 85.6% | 71.6% | 97.8% | 87.8% | 113% | 122% | 97.1% | 115% | 103% | 94.1% | 99.6%
5 | O=C(N=Nc1c(O)[nH]c2ccccc12)Nc1ccc(F)cc1 | 102% | 94.3% | 94.6% | 113% | 92.8% | 81.5% | 102% | 95.4% | 92.5% | 84.2% | 91% | 96.7% | 90.4% | 103% | 80.5% | 85.2% | 102% | 96.2% | 104%
6 | CCCCNc1cc(-c2cn[nH]c2-c2cc(C)cc(OC)c2)nc(-c2cccnc2)n1 | 115% | 88.3% | 95.3% | 97.2% | 96.7% | 66.2% | 64.4% | 84.7% | 82.6% | 60.1% | 83.1% | 80.2% | 85.3% | 73.8% | 97.1% | 115% | 98.8% | 97.6% | 89.8%
7 | COc1ccc(/C=C2\CN(C(=O)C(Cl)Cl)C/C(=C\c3ccc(OC)cc3)C2=O)cc1 | 68.6% | 14.5% | -38.9% (active) | 20.4% | -58.3% (active) | -18.9% (active) | -73.1% (active) | 9.77% (active) | 5.42% (active) | 1.01% (active) | -14.3% (active) | 19% | 9.63% (active) | 3.73% (active) | 41.6% | – | -75.3% (active) | 17.8% | 11.6%
8 | COc1ccc(/C(C)=C(/c2ccc(OCCCN(C)C)cc2)c2ccc(OC(=O)c3ccccc3)cc2)cc1 | 90.9% | 74.5% | 79.1% | 87.8% | 111% | 89.7% | 91.5% | 64.3% | 54.2% | 9.15% (active) | 62.6% | 91.6% | 88.1% | 99.8% | 90.8% | 93.6% | 69.5% | 55.4% | 86.4%
9 | O=[N+]([O-])c1cc(NS(=O)(=O)c2ccccc2)ccc1NS(=O)(=O)c1ccccc1 | 99.6% | 119% | 90.4% | 112% | 91.4% | 129% | 115% | 96.3% | 117% | 128% | 109% | 93% | 106% | 106% | 102% | 119% | 111% | 98.5% | 105%
10 | CO[C@H]1CC(=O)n2c3ccccc3c3c4c(c5c6ccccc6n1c5c32)C(=O)NC4=O | 70.5% | 71.8% | 65.6% | 37.3% | 68.1% | 58.1% | 56.2% | 78.3% | 74.9% | 20.8% | 88% | 37.1% | 120% | 24.6% | 68.1% | 37.3% | 56.1% | 27.6% | 36.2%
11 | O=C(CSc1nc(-c2ccccc2)cc(=O)[nH]1)Nc1nc(-c2ccccc2)cs1 | 96.9% | 75.7% | 102% | 106% | 95.2% | 75.1% | 114% | 96.2% | -17.6% (active) | 45.1% | 96.1% | 97% | 95.9% | 96.1% | 84.1% | 57.8% | 101% | – | 93.2%
12 | O=S(=O)(NCCNc1nccc(-c2c(-c3ccc(F)c(O)c3)nc3sccn23)n1)c1ccc(F)cc1 | 12.3% | 55.7% | 28.5% | 83.5% | 19.7% | 20.6% | 70.9% | 12.7% | 11.7% | 1.25% (active) | 11.5% | 29% | 67.9% | 31.5% | 36.1% | 12.2% | 39.4% | 26.9% | 92.6%
13 | Ic1ccccc1I | 85.4% | 98.9% | 105% | 105% | 104% | 105% | 106% | 42.6% | 101% | 90.1% | 104% | 96.8% | 98% | 101% | 106% | 99.8% | 110% | 97.1% | 101%
14 | CCNC(=O)Oc1ccc(/C(=C(/CC)Cc2ccccc2)c2ccc(OCCN3CCCC3)cc2)cc1 | 108% | 88.3% | 92.7% | 91.2% | 95.1% | 96.8% | 89.3% | 87.2% | 75.9% | 75.5% | 77.7% | 94.1% | 94.6% | 93.3% | 88.5% | – | 96.9% | 93.5% | 97.9%
15 | CN(CCC(=O)c1ccccc1)CCC(=O)c1ccccc1 | 91% | 103% | 82.5% | 88.8% | 107% | 90.7% | 78.9% | 80.6% | 94.5% | 49.9% | 50.8% | 93.2% | 95.5% | 103% | 99.8% | 95.3% | 113% | 100% | 86.5%
